From ChEMBL document CHEMBL3988442, “University of Dundee, Small-Polar-MMV Screening Library” (2021)
Among all 48,000 compounds or so, about 13,000 (27%) showed an effect of 50% or more. The list shows a part of the results.

tested on: Wolbachia pipientis; assay: Anti-Wolbachia Cell-Based Screen; format: functional; design: scale not given: in the data most compounds retested in dose-response had high values; conditions: 5 µM

SMILES | Percent Effect
CCc1nc(CNC(=O)Nc2ccc(C(=O)NC)cc2C)cs1 | -1.988%
Cc1ccccc1N1CCN(c2ccncn2)C(C)C1 (stereo unspecified) | 0.9098%
COCCNC(=O)CSc1nnc(OC(C)C)s1 | 5%
Cc1nccc(NCc2cncc3c2CCN(CCN(C)C)C3)n1 | 100%
CN(C)C(=O)c1nc(-c2ccc(S(C)(=O)=O)cc2)c2ccccn12 | 94.54%
CCc1nnc2sc(-c3cc(C(C)C)n[nH]3)nn12 | 154.2%
C[C@@H]1CN(C2(C(=O)N3CCNCC3)Cc3ccccc3C2)C[C@H](C)O1 | 0.2637%
Cc1nn(C(C)C)c(C)c1S(=O)(=O)Nc1ccc(C(=O)O)c(Cl)c1 | 2.82%
CCC(CN1CCCCC1)NC(=O)C1(c2cccc(F)c2)CC1.O=C(O)CC(O)(CC(=O)O)C(=O)O (stereo unspecified) | 128.4%
Cn1cc(C2CCCN2Cc2csc(C(C)(C)C)n2)cn1 (stereo unspecified) | 3.745%
COC1CN(C(=O)CC(C)(C)C)CCC(=O)N(C)c2ccccc21 (stereo unspecified) | 105.9%
Cc1cc(C)n(C2CN(CC(=O)NC3CCOCC3)C2)n1 | -6.139%
CCOCCNS(=O)(=O)c1ccc2c3c1CCCN3C(=O)CO2 | 17.61%
CCN(C)c1ncnc2c1CCN(C(=O)c1cccn1C)CC2 | -8.14%
Nc1nnc(SCC(=O)NCC(O)c2ccccc2)s1 (stereo unspecified) | 7.273%
CC(C)(C)c1nc(CN(CCC2CCCCC2)CC(N)=O)no1 | 228.2%
CCc1ccc2c(c1)C(CCNC(=O)Cc1ccc(F)cc1)C(=O)N2 (stereo unspecified) | 3.277%
c1ccc(CCN2CCN(C3CCOC4(CCOCC4)C3)CC2)nc1 (stereo unspecified) | 69.95%
CCS(=O)(=O)c1ncc(CN(C)Cc2ccccc2Cl)n1CCOC | 6.102%
Cc1ccc(NC(=O)CNC(C)CN2CCCCC2)c(F)c1 (stereo unspecified) | 7.732%
O=S1(=O)CCC(S(=O)(=O)c2cccc(S(=O)(=O)N3CCCC3)c2)C1 (stereo unspecified) | 102.5%
Cc1nc(C2CCN(C(=O)CO)CC2)cc(N2CCOCC2)n1 | 8.233%
CC1CCN(C(=O)[C@H]2C[C@@H]3CCN(CC4CCOCC4)C[C@@H]3O2)CC1.O=C(O)C(F)(F)F | -3.152%
CN(Cc1cc2ccccc2o1)S(C)(=O)=O | -18.47%
CC1Cc2ccccc2N1Cc1occc1C(=O)OCC(N)=O (stereo unspecified) | -8.495%
Cc1noc([C@@]23CCO[C@@H]2CCN(C(=O)C2CCOCC2)C3)n1 | -2.403%

SMILES | Percent Effect
O=C(Cn1ccc(=O)c2ccccc21)Nc1cnccc1O | 11.9%
Cc1noc(C(C)N2CCN(CCC(=O)N3CCOCC3)CC2)n1 (stereo unspecified) | 136%
Cn1cccc1CNC(=O)CCCc1nnc2ccccn12 | 14.24%
O=C(c1ccccc1OCC1CC1)N1CCCC(n2ccnc2)C1 (stereo unspecified) | 8.934%
CC(C)c1nc(C2CCCN2c2cnc3cc(F)c(F)cc3n2)no1 (stereo unspecified) | 4.6%
COc1ccc(-c2cc3cccn(CC(=O)N4CCOCC4)c-3n2)cc1 | 153.8%
COC1CCCN(C(=O)NCCCF)C1 (stereo unspecified) | 5.737%
Cc1ccsc1C(=O)N1CCC(c2nccn2Cc2ccncc2)CC1 | -26.92%
CN(Cc1ccco1)C1CCC12CCN(C(=O)c1ccco1)CC2.O=C(O)C(F)(F)F (stereo unspecified) | -7.154%
Cc1nnc(NC(=O)NC(C)Cn2cccn2)s1 (stereo unspecified) | 98.41%
Cn1cc(CC(CNC(=O)Nc2cccc(Cl)c2)C(N)=O)cn1 (stereo unspecified) | 3.636%
COc1c(C2CCCN2C(=O)c2cccnc2N(C)C)c(C)nn1C (stereo unspecified) | 107.7%
CCOc1ccc(NC(=O)N(CCC#N)Cc2ccccn2)cc1F | -26.47%
c1cn(Cc2nnc(C3CCN(C4CCCCC4)CC3)n2C2CC2)cn1 | 13.15%
CNC(=O)CCc1cc(C2CCCN2S(C)(=O)=O)nc(C)n1 (stereo unspecified) | 95.26%
CC(C)(C)NS(=O)(=O)c1cc(NC(=O)C2CC2)ccc1F | -6.714%
c1ccc(-c2nc(CCNCc3ccncc3)co2)cc1 | 91.06%
CC(C)Cc1cc(C(=O)N2CCCN(c3cccnn3)CC2)[nH]n1 | -1.538%
O=C(NCCNC1CCN(c2nccs2)CC1)c1cccs1 | -5.805%
Cc1ccc(CN2CCC3(CC(C(=O)NCC4CC4)=NO3)C2)s1 (stereo unspecified) | -2.379%
COc1cccc2c1OCC(C(=O)N1CCN(C3CCSCC3)CC1)C2 (stereo unspecified) | -19.41%
O=C(CSc1nncs1)N1CCN(Cc2ccc(Cl)cc2)CC1 | -10.59%
Cc1nc(CN2CCCC(N(C)Cc3cscn3)C2)no1 (stereo unspecified) | 2.968%
Cc1cn(Cc2ccc(F)cc2)nc1N | 105.5%
CCn1nc(C)c(C(=O)N2C[C@@H](CN(C)C)[C@@H](CO)C2)c1C | 106.8%
Cn1c(CN2CCOCC2)cc(=O)c(O)c1CN1CCCCC1 | 117.1%

SMILES | Percent Effect
CCc1nccn1CCCNC(=O)CN1CCN(c2ncccn2)CC1 | -11.95%
CCc1nnc(NC(=O)c2ccc(C3CCCN3CC(C)C)s2)s1 (stereo unspecified) | -1.663%
COc1ccc(CN2CCCC(Cn3nc(C)nc3C)C2)cc1F (stereo unspecified) | -3.884%
CN(C)CCNC(=O)c1sc2ccccc2c1C1CCC(CN)CC1.Cl (stereo unspecified) | 88.67%
OCCCN1CCc2onc(C(c3ccccc3)c3ccccc3)c2C1 | 6.435%
Cc1ccccc1N1CCCN(C(=O)CCCn2ccnc2C)CC1 | 7.495%
CN(Cc1cc(-c2ccccc2)no1)CC1CCCN1c1cccnn1 (stereo unspecified) | 1.009%
Cc1cnn(CC2CCCN2Cc2nnc(C3CC3)o2)c1 (stereo unspecified) | 113.6%
COc1ccc(CN2CCSCC2)c(OC)c1 | -5.529%
CCc1ncc(CN2C[C@@H]3C[C@@H](O)CN3C[C@@H]2Cc2ccccc2)cn1 | 90.44%
OC(CN1CCCc2cc(OC(F)F)ccc21)Cn1cccn1 (stereo unspecified) | -16.69%
c1ccc(-c2noc(CNC3CCc4ncnn4C3)n2)nc1 (stereo unspecified) | 0.9775%
COCc1ncc(CN2C[C@@H](C(=O)O)[C@H](C(C)C)C2)cn1 | 0.5192%
CC1=N[C@@]2(CC[C@@H]3CN(CC(=O)N(C)C)C[C@@H]32)C(=O)N1CC(C)C.O=C(O)C(F)(F)F | 6.41%
CCN(Cc1csc(CS(C)(=O)=O)n1)c1cccc(F)c1 | 0.8671%
O=C(N1CCCC1)N1CCC[C@]2(C[C@@H](OCc3ccncc3)CO2)C1.O=C(O)C(F)(F)F | -0.7527%
Cc1nc(C)c(C(=O)NCCNC(=O)c2ccc(F)cc2F)s1 | 5.73%
Cc1ccccc1C(C(=O)N(Cc1cnn(C)c1)CC(C)C)N(C)C (stereo unspecified) | -6.978%
Cc1ccc(C(=O)N2CCC3(CC2)COC(COc2ccccn2)C3)o1.O=C(O)C(F)(F)F (stereo unspecified) | 2.842%
Cc1noc(C)c1CN1CCCCC1c1nc(-c2ccccc2)no1 (stereo unspecified) | 11.76%
O=C1CC[C@H]2CN(Cc3cccc(F)c3)CC[C@H]2N1CCc1c[nH]cn1 | -2.492%
Cc1ccc(CNC(=O)N2CCCC(NS(C)(=O)=O)C2)cc1 (stereo unspecified) | 112.9%
COc1nc(C)c(C(=O)NCc2cc(N3CCOCC3)ncn2)s1 | -8.084%
Cc1nc(-c2ccc(S(=O)(=O)N3CCC=C(F)C3)cc2)co1 | 3.194%
N#CCCCS(=O)(=O)N1CCC(CSc2ccccc2)C1 (stereo unspecified) | -3.001%
CC1CCCN(c2ccccc2OCC(=O)NC2CC2)C1 (stereo unspecified) | -2.178%

SMILES | Percent Effect
CN(CCc1ccccn1)C1CCCN(Cc2noc(C3CC3)n2)C1 (stereo unspecified) | 103.4%
CC(C)(C)CN1CCCC(O)(CN2CCc3[nH]ncc3C2)C1=O (stereo unspecified) | -1.805%
Cc1cnc(N2CCC3(CC2)CN(c2ccsc2)C(=O)CO3)nc1.O=C(O)C(F)(F)F | 15.19%
O=C(NC1CC1)N1CCOCC2(CCN(Cc3cccs3)C2)C1.O=C(O)C(F)(F)F (stereo unspecified) | 89.31%
Cn1ccnc1CCNS(=O)(=O)c1cccc(Br)c1 | 11.32%
CC1CCN(c2ncc3c(n2)CN(c2ccccc2)C3=O)CC1 | -3.671%
CN1CCCC[C@@H]2[C@H]1[C@@H](c1ccccc1)CCN2C(=O)c1cccnc1 | 94.07%
CC(C(=O)O)N1CC2(CCC1=O)CCN(C/C=C/c1ccccc1)CC2 (stereo unspecified) | -24.48%
CCn1c(C)cc(C(=O)NCc2cccc(S(=O)(=O)NC)c2)c1C | -0.4884%
CN(Cc1cc(Br)c2c(c1)OCO2)Cc1cscn1 | 2.814%
CC(C)C(=O)NCc1ccnc(Oc2ccc(F)cc2)c1 | -7.223%
O=S(=O)(NCCn1cc(C2CCOC2)nn1)c1ccc(Cl)cc1 (stereo unspecified) | 2.449%
Cc1ccnc(C(NC(=O)c2ccc(O)nc2C)C2CC2)n1 (stereo unspecified) | 19.85%
Cc1nsc(NC2CCN(c3ccccc3OC(F)F)C2=O)n1 (stereo unspecified) | -11.3%
CCN(CC)c1ncnc2c1CCN(CC1CCOCC1)CC2.O=C(O)C(F)(F)F | -1.394%
COc1cccc(-c2cc(-c3nc(CN4CCN(C)CC4)no3)[nH]n2)c1 | 0.4618%
Cc1ccc(-n2cc(S(=O)(=O)Nc3cccc(C(=O)O)c3C)cn2)cc1 | 125.3%
CN(Cc1ccccc1)CC(C)(C)NC(=O)c1cnns1 | -3.698%
CN(C)CC1CN(c2ccc(C#N)cn2)CCO1 (stereo unspecified) | -4.596%
Cc1cc(C)cc(CN2C[C@@H]3OCCN(CC(=O)N(C)C)[C@@H]3C2)c1.O=C(O)C(F)(F)F | 122.5%
COc1ccc(Nc2ncccc2C#N)cc1N1CCCC1=O | 9.755%
O=C1CC2(CCN(c3nncs3)C2)CN1c1cccc(F)c1 (stereo unspecified) | 96.11%
N#Cc1cccc(NC2CC(=O)N(C3Cc4ccccc4C3)C2)n1 (stereo unspecified) | 5.834%
